# Screens: PubChem, National Center for Advancing Translational Sciences (NCATS)
# The list is not random: actives were taken first. Their share in the collection is about 8.1%.
# SW480 rerep – A quantitative high throughput screen for small molecules that induce DNA re-replication in SW480 colon adenocarcinoma cells | SW480 DNA re-replication, Hoechst DNA content imaging, 48 h | Potency, µM (highest dose often 46.1 µM), most hits filed as activators | hit rate 1.8% among 340,000 | AID 624297, 2012; further: nearly all actives have a fitted effect of over 55% in size
#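 250 cells/well; 23 nL cpd via pin tool; 48 hr, 37 C, 5% CO2; Hoechst 40 min; imager read of total nuclear intensity, ex 405/em 500-530 nm.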
# KB-V1 MDR tox – qHTS assay for MDR1-selective chemotherapeutics: Primary screen using the drug-selected MDR subline cells KB-V1; KB-V1 MDR cells viability, CellTiter-Glo, 72 h; Potency, µM (series often up to 46.1 µM), usual class: cytotoxic; hit rate 3.4% among 400,000; AID 1347076, 2019; further: nearly all actives have a fitted effect of over 60% in size
#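 Readout: CellTiter-Glo luminescence, 10 min after addition. Cells: KB-V1 MDR subline, 72 h at 37 degrees C with compound. Analysis: corrected, normalized data fitted to concentration-effect curves.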
# MCF10A rerep – A quantitative high throughput screen for small molecules that induce DNA re-replication in MCF 10a normal breast cells. Potency, µM (doses to about 46.1 µM), most hits filed as activators. hit rate 2.9% among 350,000. MCF 10A DNA re-replication, Hoechst nuclear intensity, 48 h. AID 624296, 2012; further: nearly all actives have a fitted effect of over 50% in size
# ELG1 DNA repair – qHTS screen for small molecules that inhibit ELG1-dependent DNA repair in human embryonic kidney (HEK293T) cells expressing luciferase-tagged ELG1 | HEK293T ELG1-luciferase reporter, luminescence, 16 h; DNA damage induced by 5-fluorouridine | hit rate 2.3% among 330,000 | Potency, µM (titrated, usually from 46.1 µM), usual class: inhibitors; further: nearly all actives have a fitted effect of over 55% in size
#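 Step one: seed 2,000 cells per well. Step two: pin-transfer compound or DMSO alongside 5-fluorouridine. Step three: incubate 16 hr, 37 °C, 5% CO2. Step four: add ONE-Glo, wait 30 min, read luminescence.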
# KB-3-1 tox – qHTS assay for MDR1-selective chemotherapeutics: Primary screen using the parental adenocarcinoma cell KB-3-1; KB-3-1 viability, CellTiter-Glo ATP luminescence, 72 h; Potency, µM (doses to about 46.1 µM), hits mostly cytotoxic; hit rate 1.4% among 400,000; AID 1347075, 2019; further: nearly all actives have a fitted effect of over 60% in size
#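 Multi-concentration cytotoxicity screen in KB-3-1 cells grown in DMEM lacking phenol red with 10% FBS. After 72 h at 37 °C with compound, ATP-dependent luminescence was recorded.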
# A number is an active result; – = inactive; ? = inconclusive; · = no result given; [ ] = remark or other dose. The call rests on the fitted dose curve; in most records, active means well fitted curve in the direction sought with a large enough effect; inconclusive means small, poorly fitted or top-dose-only effect, or another doubt; inactive means no such curve, though single readings can be large; an effect the other way counts as inactive or inconclusive.
SMILES,SW480 rerep,KB-V1 MDR tox,MCF10A rerep,ELG1 DNA repair,KB-3-1 tox
O=C(c1ccccc1)c1ccc(C(=O)N2CCOCC2)cc1,–[9.22 µM],–,–,–,–
Fc1ccc(CNc2ccc(N3CCN(Cc4ccccc4)CC3)cc2)cc1,?,–,–,7.3µM,?
CCCCNC(=O)N(O)C1N(/N=C/c2cccnc2)C(=S)SC1(C)C (stereo not given),–,–,–,–,–
CC(C)C(=O)N1CCN(S(=O)(=O)c2ccc3ccccc3c2)CC1,2.9µM,–,–,?,–
COc1ccc(CNC(=O)COc2ccc(OC)cc2)cc1,–,–,–,–,–
Cc1c(Nc2nc(-c3cccc([N+](=O)[O-])c3)cs2)c(=O)n(-c2ccccc2)n1C,?,–,–,–,–
Cc1ccccc1S(=O)(=O)Cc1ccc(C(=O)NCCCN2CCCC2)o1,–,–,–,–,–
CNC(=O)C1(C)Cc2c(-c3ccc(NC(C)=O)cc3)ccnc2O1 (stereo not given),·,–,·,·,–
Cc1[nH]c2ccccc2c1C(=O)CSC(=S)N(C)C1CCCCC1,–,–,–,?,–
CC(C)(C)c1ccc(C(=O)Nc2ccc(NC(=O)c3ccco3)cc2)cc1,?,–,13µM,–,–
O=C(Nc1cccc(F)c1)c1ccc(S(=O)(=O)NCC2CCCO2)cc1 (stereo not given),–,16µM,–,?,–
Cc1cc2c(N=O)c(NO)ccc2[nH]1,4.1µM,4.1µM,?,–,?
O=C(c1ccccc1)c1ccc(N2CCOCC2)c(NC(=O)c2ccco2)c1,–,?,?,16µM,?
COc1ccc2c(CC(=O)N(C)CC3COc4ccccc4O3)coc2c1 (stereo not given),–,18µM,–,?,–
CN(C)CCCC(=O)c1ccc2c(c1)OCO2,–[9.22 µM],?,–,–,–
O=[N+]([O-])c1ccc(N/N=C/c2ccccc2O)cc1,?,–,–,?,?
CCCC1=Nc2cc(C(=O)NC3CCCCC3)ccc2Sc2ccc(C)cc21,·,0.82µM,·,·,0.52µM
O=C(c1ccc(S(=O)(=O)N2CCCCCC2)cc1)N1CCN(Cc2ccccc2)CC1,–,?,–,?,–
COc1ccc(-c2sc3ccc(N4CCOCC4)cc3c2C#CCO)cc1,?,–,12µM,5.2µM,–
CC1CCN(C(=S)Nc2ccc(SC(F)F)cc2)CC1,–,–,–,?,–
COc1ccc(NC(=O)c2ccc3c(c2)NC(=O)CS3)cc1S(=O)(=O)Nc1ccc(Br)cc1,–,–,–,11.6µM,–
CCCC1(CCC)NC(=O)N(CC(=O)N2CCc3ccccc32)C1=O,–,16µM,–,–,–
COc1ccc(C(=O)C(/C=N/O)=N/Nc2ccc(F)cc2)cc1,–,–,–,?,–
COc1ccc(NC(=O)C(=O)NCC2CCCN2S(=O)(=O)c2ccc(C)cc2)cc1 (stereo not given),?,0.231µM,?,–,0.146µM
Cc1ccc(SCCNC(=S)Nc2cc(C)ccc2C)cc1,–,?,?,–,–
COc1ccc(NC(=O)N[C@@H](Cc2ccccc2)C(=O)NN)cc1,–[9.22 µM],–,–,–,–
O=C(NC1CCCCC1)c1ccc(N2CCOCC2)c([N+](=O)[O-])c1,–,–,?,–,–
Cc1c(C(=O)N2CCc3ccccc3C2)oc2ccc(S(=O)(=O)N3CCCCCC3)cc12,–,?,?,16.4µM,?
O=C1c2ccccc2C(=O)N1CCc1csc(NNc2nc(CCN3C(=O)c4ccccc4C3=O)cs2)n1,–,–,–,–,–
CO/N=C\CC(=O)Nc1ccc(Cl)cc1Cl,7.3µM,5.8µM,16µM,–,?
